# The supplement of paper PMC3334620
# The full ranking holds about 33,000 sequences; the median of “E-score (-0.5 to 0.5)” is about -0.015, and the highest 2% start at about 0.3. Only a selection was taken, and the highest values are over-represented in it overall.
# Biological target: T1, Abf1 (UniProt P14164)
# T1 sequence: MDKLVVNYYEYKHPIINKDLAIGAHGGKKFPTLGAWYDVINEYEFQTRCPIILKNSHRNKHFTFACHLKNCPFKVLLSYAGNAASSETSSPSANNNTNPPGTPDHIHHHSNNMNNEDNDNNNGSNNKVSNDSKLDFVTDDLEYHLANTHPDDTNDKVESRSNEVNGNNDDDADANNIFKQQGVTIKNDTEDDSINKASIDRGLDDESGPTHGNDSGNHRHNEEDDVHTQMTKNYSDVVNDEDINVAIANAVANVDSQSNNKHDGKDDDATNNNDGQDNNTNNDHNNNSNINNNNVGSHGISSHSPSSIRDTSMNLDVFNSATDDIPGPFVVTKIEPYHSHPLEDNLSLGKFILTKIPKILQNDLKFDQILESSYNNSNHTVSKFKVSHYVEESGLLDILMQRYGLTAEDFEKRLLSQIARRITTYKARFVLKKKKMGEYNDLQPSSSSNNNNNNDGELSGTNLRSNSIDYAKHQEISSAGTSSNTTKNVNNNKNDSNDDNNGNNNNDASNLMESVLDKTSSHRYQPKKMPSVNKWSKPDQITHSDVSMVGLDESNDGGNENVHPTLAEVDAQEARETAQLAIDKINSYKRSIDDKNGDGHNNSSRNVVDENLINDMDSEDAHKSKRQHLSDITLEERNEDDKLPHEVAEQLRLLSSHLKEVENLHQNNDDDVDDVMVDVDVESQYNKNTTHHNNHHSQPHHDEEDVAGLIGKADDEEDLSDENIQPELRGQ
# Assay: PBM E-score (8-mer binding enrichment) (E-score (-0.5 to 0.5)); higher = stronger / more preferred TF binding
# Conditions: protein concentration: 200 nM; construct: GST-full length
# Procedure: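 Universal 'all 10-mer' protein binding microarrays (Agilent AMADID 015681) probed with GST-tagged S. cerevisiae TFs (full-length or DBD) made by in vitro transcription/translation (PURExpress), about 100-200 nM. Bound TF was detected with fluorescent anti-GST. Each ungapped 8-mer (which stands for itself and its reverse complement) is scored by the PBM enrichment score (E-score), a modified Wilcoxon-Mann-Whitney statistic from -0.5 to +0.5, computed with the Universal PBM Analysis Suite. Scale: above 0.35 generally sequence-specific binding.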
row,Sequence,PBM E-score
1,AAATGATT,0.275
2,CATCACTA,0.351
3,ATACGGTG,0.297
4,TGATTCAA,0.0649
5,ATTCGTAA,0.203
6,ATCATCAA,0.26
7,AGTATAAC,0.194
8,CGGACGAG,0.191
9,ATCATACA,0.236
10,AAATGGAC,0.0432
11,AATCGTAT,0.297
12,ACGCCGTC,0.282
13,GTCGTCAC,0.35
14,GGGCTATA,-0.0762
15,ATTGATAA,0.27
16,TATGATAA,0.258
17,CTATCACC,0.226
18,ACGTACGC,0.114
19,CAAGGAGC,-0.363
20,CGTCTTTA,0.301
21,ATTACGGC,0.184
22,CTGATTTA,0.0199

row,Sequence,PBM E-score
1,GTCACGAA,0.402
2,ATACGGTA,0.319
3,CCCGTACA,0.263
4,CTAGTGAG,-0.0339
5,CGTACATA,0.364
6,GATATATC,0.332
7,AAAGCCTT,-0.219
8,CCCGAGCC,-0.299
9,CCACTACA,-0.0773
10,CTCATCAA,0.192
11,CTCTGTGA,-0.118
12,CCTGGCCA,-0.161
13,ATGGGGAA,-0.104
14,AAACGGTG,0.129
15,CAGATCAC,0.284
16,TGATAAAA,0.337
17,CGTGTAAC,0.237
18,AGCCGTCC,0.0251
19,GGATAATA,0.173
20,CTAATCAC,0.251
21,GTGGTCAA,0.0649
22,GCGTCGAA,0.0222

row,Sequence,PBM E-score
1,ATTATACC,0.217
2,ATATCGTA,0.203
3,ACGGAGGG,0.0212
4,CACCAATG,0.0285
5,ACATGATC,0.292
6,CGATGATA,0.305
7,CCGAACGA,0.251
8,GACGGCGA,0.0475
9,GCTGAGGA,-0.131
10,ACTCGTCT,0.0807
11,AAACGAAG,0.108
12,AAAATCCC,-0.0966
13,ATGATCAT,0.387
14,ATCACGGA,0.246
15,GCAATTCA,-0.0514
16,AGCTTGAA,-0.106
17,ACCTCTGG,-0.129
18,ACGTACGG,0.328
19,GGTACAGA,0.00644
20,AGTACGAC,0.18
21,CTTTATCA,0.313
22,ACATACCT,-0.0525

row,Sequence,PBM E-score
1,ACTCTATA,0.145
2,CCGTTTGC,-0.0132
3,CAATGACA,0.214
4,CTTGTCAC,0.357
5,TCATGGGA,-0.042
6,CCAGGGTC,-0.217
7,TCCTACGA,0.347
8,TAGTGACA,0.414
9,AATCGTAA,0.145
10,ATACGGAG,0.0972
11,ACAGCTAG,-0.181
12,TCCACGAA,0.352
13,ATACGATG,0.261
14,AACGCTGT,0.00818
15,CGTAAATC,0.131
16,AGCTACAA,-0.101
17,GGTACGTA,0.0572
18,CGGAGAAC,-0.184
19,GGATAAAA,0.158
20,GGAGGAAA,-0.252
